# In PubChem BioAssay AID1347426 (Functional Genomics Laboratory (NCATS/FGL), 2020):
# In all, about 31,000 sequences went through this assay and about 1,400 (4.5%) were called active. Many of the other results were omitted from the sample, so actives are more common in it than they were. A number with no mark means an inactive call.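 Rule for the calls: active = median seed-adjusted z-score above 1 or below -1; inactive = the rest.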
# Assay: Novel Modifiers of Survival Motor Neuron (SMN) Protein: Gene Identification via Genome-wide siRNA Screen;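 note: luminescence tracks full-length SMN protein made from the SMN2 reporter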
# Settings: HEK293T SMN2-luciferase reporter, siRNA knockdown, 72 h; actives lie on both sides
# In short: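 HEK293T cells stably carrying an SMN2 promoter/splicing cassette–luciferase reporter were reverse-transfected with 1 pmol siRNA per well (druggable-genome library, 3 siRNAs per gene) and grown 72 h at 37 °C. Luminescence, normalized to negative-control siRNA and log10-transformed, was scored as MAD.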
row,Sequence,median seed-adjusted z-score
1,CGAGAAGAGGAUUAAAGGATT against HAND1,0.161
2,CGAUGAAGGGUUCCGAUUATT against CR1,0.143
3,GCACUCGAGUAAUUAGCAATT against DOCK10,-0.201
4,CUCUGAACAUCAACCCGGATT against DMRTB1,-0.393
5,GGGAUAUGAUAGAUCCUUATT against CPO,0.0875
6,CCCUGAACAUACCUACUGATT against BRS3,0.224
7,GGAGGAGAUAGGCACUGAATT against TIGD3,0.486
8,GCAACUUGUGAAUCUAGGATT against VCAM1,0.19
9,AGAUCCUGUGGAUUAGAAATT against NEU4,-0.152
10,CCCUGUUAUGUCAAGCUUATT against SYNPR,0.257
11,GGGUCUCAGAAGACGUGUATT against CRAT,-1.42 (active)
12,GUAUCAAUCUAGAGCACAATT against MYOZ2,0.315
13,GGCAGAUCCUGACCUUUGATT against PRMT7,0.204
14,GGAAGAACAUGACAACCAATT against IFIT1,-0.489
15,CGACUGAACAAACCCUAUATT against ERCC3,0.155
16,CGAGGAGCUGAAUUCCCAATT against SLC9A3R1,-0.418
17,GCACCAGCGAGAGAAGAGATT against PLA2G3,0.543
18,GGCUUAACAUUGAACGAAUTT against CRY2,0.0209
19,GGGUUCACCUCAGAGAGCATT against DPF3,0.242
20,GACGGCCUCUAUUACCUCUTT against LTB,0.646
21,GCAUCAUCCAGAACACGGATT against ARHGEF18,0.586
22,GUAUGUCAAGGAGAACGGATT against CTSL2,-1.04 (active)
23,GGCUUUUGAGCAUCCCAAUTT against CDK4,0.346
24,CAGUUACUAUAAAAACCGATT against ZNF711,0.254
25,GUAUGACCUAAAAACCGAATT against MTRR,-0.381
26,CAGCAAUUCGUGGAGCUCATT against STX4,0.759
27,AUAACUACCUGAUCAAGAATT against YWHAG,1.98 (active)

row,Sequence,median seed-adjusted z-score
1,GGGUGGGUUACAUAGCACATT against CLDN19,0
2,GGACGAGAGAUGUACAUUATT against CNGA1,-1.08 (active)
3,GUUCAUCUUGAUUCACAAATT against NOC4L,-0.315
4,CGCAGGUUCUACCAGAUGATT against HS3ST6,0
5,AGAUCACUGUAUCACCUCUTT against VDR,-0.031
6,GCUCCAUCAUCGUUGCAUUTT against SYPL2,0.233
7,CCCUACCAACAUUAAGUAUTT against CLDN7,0.0208
8,GGGUAUUCUGGGCAUGAAATT against NANS,-1.54 (active)
9,GCCUGAACCUCAUCCUUAUTT against ENPP1,-0.273
10,GAAUGCAUGUGAUCACCUATT against SF3B14,-1.26 (active)
11,GAGAUGAACGUGUAAAGAATT against CIR,-0.197
12,GGAUUAUUCCUACCUAAUUTT against CDYL2,-0.379
13,CCUACUACCUCAAACACCATT against SYVN1,-1.41 (active)
14,CAACAAGCGUAAGACCAAATT against SYTL5,0.192
15,CGGCAAUUGUUGACGUGAATT against TXNDC11,0.642
16,GCCUCACAGGUGCAUCAUATT against TSC2,1.11 (active)
17,UGAUGAAUGUUAUCGAGAATT against RFC2,0.00126
18,UGUUCAGCCUUGACUCAAATT against RHOU,-1.44 (active)
19,GCAGAUGUAUAAGAAGGCATT against RRM2,-3.84 (active)
20,GGUAAAGGGAAGUAACUAUTT against SLC2A13,-0.0451
21,GCUCCAGUCUCACUAAACATT against ZNF552,0.437
22,GAAUGACCUUGAACAAUGATT against ABTB2,0.432
23,CCAUCUCCUACAUCGCCGATT against APBA2,1.66 (active)
24,GGAUUUGGAGUAGAUCAAUTT against TIAL1,-0.985
25,GGAGGUUCAGAAGCACCUATT against PACSIN2,0.73
26,CAGUUAAAGGUCAAGAUAATT against PI3,0.493
27,GGAUUACUCUUUUGGUGCATT against IRF5,-0.146
